In PubChem BioAssay:
The source made the active and inactive calls.

Columns and labels:
[1] = small molecules captured by biotinylated probe aFSTL3 – biochemical, small-molecule microarray, fluorescence 635/667, stem cell growth factor project, primary screen (AID 1064); conditions: higher = more signal;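 also: measures binding of the biotinylated anti-FSTL3 antibody to printed compounds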
[2] = binders from COS7 lysate, DM2A8 probe, primary screen, torsin A project, cell lysate, small-molecule microarray, fluorescence 635/667 (AID 1065); conditions: higher = more signal, COS7 lysate expressing mutant human TOR1A
[3] = small molecules captured by biotinylated probe aFGF2 – biochemical, small-molecule microarray, fluorescence 635/667, stem cell growth factor project, primary screen (AID 1067); conditions: higher = more signal;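 also: measures binding of biotinylated aFGF2 protein to printed compounds on slides; z-score merges feature fluorescence and signal-to-noise across triplicate slides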
[4] = small molecules captured by biotinylated probe aFGF10 – biochemical, small-molecule microarray, fluorescence 635/667, stem cell growth factor project, primary screen (AID 1071); conditions: higher = more signal;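 also: score merges 667 nm spot intensity and signal to noise from triplicate slides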
[5] = biological target: Neurogenic locus notch homolog protein 2 (Homo sapiens) (UniProt Q04721); experiment: small molecules binding Notch2 protein – biochemical, small-molecule microarray, 635 nm fluorescence, stem cell growth factors, primary screen (AID 1073); conditions: higher = more signal
[6] = biological target: Pro-neuregulin-1, membrane-bound isoform (Homo sapiens) (UniProt Q02297); experiment: small molecules binding neuregulin-1 protein – biochemical, small-molecule microarray, fluorescence 635/667, psychiatric disease protein project, primary screen (AID 1075); conditions: NRG1 binding, 635 nm fluorescence, higher = more signal;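 also: score combines 667 nm spot fluorescence with signal to noise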
[7] = test system: Neuregulin-1 EGF-like domain; experiment: small molecules binding NRG1 EGF domain – biochemical, small-molecule microarray, 635 nm fluorescence, primary screen (AID 1081); conditions: higher = more signal;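 also: binding of the protein to compounds printed on small-molecule microarray slides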
[8] = FRG1 expression reporter modulators in myotubes – cell-based, C2C12 myotubes, firefly/Renilla luciferase, luminescence, FRG1 inhibition for FSHD, primary screen (AID 1084); conditions: FRG1 promoter luciferase, higher = more signal, called active from +8 up or from −8 down
[9] = small molecules captured by biotinylated probe aFST – biochemical, small-molecule microarray, fluorescence 635/667, stem cell growth factor project, primary screen (AID 1086); conditions: higher = more signal;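 also: score merges 667 nm fluorescence with signal-to-noise of each printed compound spot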
[10] = binders of probe aHhip on microarray, primary screen, stem cell growth factor project, biochemical, small-molecule microarray, fluorescence 635/667 (AID 1087); conditions: higher = more signal;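 also: score merges spot fluorescence at 667nm with spot signal to noise ratio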
[11] = test system: PRMT1 (protein arginine N-methyltransferase 1); experiment: small molecules binding arginine methyltransferase PRMT1 – biochemical, small-molecule microarray, 635 nm fluorescence, primary screen (AID 1088); conditions: higher = more signal;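 also: binding of Prmt1 protein to compounds spotted on small-molecule microarray slides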
[12] = growth effects on S. cerevisiae YJM789 – YJM789 clinical isolate, OD600, 24 h, basal, primary screen (AID 1089); conditions: higher = more signal, called active from +8 up or from −8 down;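 also: growth of clinical yeast isolate S. cerevisiae YJM 789 seeded 1000 cells per well; test concentration not given here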
[13] = S. pombe growth modifiers, basal conditions – strain 972, OD600, 24 h, no modulator, primary screen (AID 1090);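 also: basal condition with compound alone and no growth modifier present; test concentration not given here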; conditions: S. pombe 972 growth, higher = more signal, called active from +8 up or from −8 down
[14] = budding yeast growth modifiers under rapamycin – strain BY4716, OD600, 96 h, primary screen (AID 1091); also: test concentration not given here; conditions: S. cerevisiae BY4716 + rapamycin, higher = more signal, called active from +8 up or from −8 down
[15] = biological target: Torsin-1A-interacting protein 2 (Homo sapiens) (UniProt Q8NFQ8); experiment: small molecules binding lysate-expressed LULL1 – cell lysate, human LULL1 lysate, 635/667 nm fluorescence, primary screen (AID 1092); conditions: small-molecule microarray, hLULL1 lysate binding, 635 nm fluorescence; higher = more signal;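 also: probe is lysate of COS7 cells overexpressing human LULL1; score merges per-feature 667 nm fluorescence with signal-to-noise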
[16] = optical density change of DRC41 E. coli – strain DRC41, OD650, 24 h, E. coli filamentation project, primary screen (AID 1093);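 also: MC1000 strain lacking acrAB efflux and sulA so SOS filamentation is blocked; test concentration not given here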; conditions: E. coli DRC41 growth, higher = more signal, called active from +8 up or from −8 down
[17] = probe aLefty2 binding to arrayed compounds – biochemical, biotinylated probe, 635/667 nm fluorescence, primary screen (AID 1094); conditions: small-molecule microarray, higher = more signal;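 also: score merges spot fluorescence near 667 nm with spot signal-to-noise ratio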
[18] = test system: Noggin (protein binding on small-molecule microarray); experiment: small molecules binding Noggin protein – biochemical, 635/667 nm fluorescence, primary screen (AID 1095); conditions: 635 nm fluorescence, higher = more signal;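 also: score merges 667 nm feature fluorescence with signal to noise over triplicate slides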
[19] = biological target: Neurogenic locus notch homolog protein 3 (Homo sapiens) (UniProt Q9UM47); experiment: small molecules binding NOTCH3 protein – biochemical, 635/667 nm fluorescence, primary screen (AID 1096); conditions: small-molecule microarray, 635 nm fluorescence, higher = more signal
[20] = probe aEGFR binding to arrayed compounds – biochemical, biotinylated probe, 635/667 nm fluorescence, primary screen (AID 1097); conditions: small-molecule microarray, higher = more signal;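 also: probe is a biotinylated anti-EGFR antibody binding compounds printed on slides; score combines fluorescence near 667 nm and signal to noise of each spot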

Chain of Pro-neuregulin-1, membrane-bound isoform (Homo sapiens) (Q02297 whole entry, looked up, the tested form may be a part, canonical isoform): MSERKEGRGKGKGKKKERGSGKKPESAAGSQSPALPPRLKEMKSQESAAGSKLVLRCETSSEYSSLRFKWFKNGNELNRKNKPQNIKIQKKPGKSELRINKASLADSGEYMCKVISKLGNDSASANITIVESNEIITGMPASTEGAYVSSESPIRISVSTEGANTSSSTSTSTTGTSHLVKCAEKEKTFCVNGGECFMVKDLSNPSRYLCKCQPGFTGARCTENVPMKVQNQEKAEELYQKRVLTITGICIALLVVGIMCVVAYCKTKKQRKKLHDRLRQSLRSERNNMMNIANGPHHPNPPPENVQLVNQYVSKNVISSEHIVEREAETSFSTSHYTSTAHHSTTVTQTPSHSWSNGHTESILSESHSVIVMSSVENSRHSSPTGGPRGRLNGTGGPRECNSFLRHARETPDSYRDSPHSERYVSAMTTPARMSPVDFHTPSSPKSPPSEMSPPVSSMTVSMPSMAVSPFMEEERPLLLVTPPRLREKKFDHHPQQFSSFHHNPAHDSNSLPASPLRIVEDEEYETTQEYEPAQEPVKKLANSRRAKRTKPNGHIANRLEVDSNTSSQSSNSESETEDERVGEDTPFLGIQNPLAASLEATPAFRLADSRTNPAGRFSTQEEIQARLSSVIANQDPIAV
Chain of Neurogenic locus notch homolog protein 3 (Homo sapiens) (Q9UM47 whole entry, looked up): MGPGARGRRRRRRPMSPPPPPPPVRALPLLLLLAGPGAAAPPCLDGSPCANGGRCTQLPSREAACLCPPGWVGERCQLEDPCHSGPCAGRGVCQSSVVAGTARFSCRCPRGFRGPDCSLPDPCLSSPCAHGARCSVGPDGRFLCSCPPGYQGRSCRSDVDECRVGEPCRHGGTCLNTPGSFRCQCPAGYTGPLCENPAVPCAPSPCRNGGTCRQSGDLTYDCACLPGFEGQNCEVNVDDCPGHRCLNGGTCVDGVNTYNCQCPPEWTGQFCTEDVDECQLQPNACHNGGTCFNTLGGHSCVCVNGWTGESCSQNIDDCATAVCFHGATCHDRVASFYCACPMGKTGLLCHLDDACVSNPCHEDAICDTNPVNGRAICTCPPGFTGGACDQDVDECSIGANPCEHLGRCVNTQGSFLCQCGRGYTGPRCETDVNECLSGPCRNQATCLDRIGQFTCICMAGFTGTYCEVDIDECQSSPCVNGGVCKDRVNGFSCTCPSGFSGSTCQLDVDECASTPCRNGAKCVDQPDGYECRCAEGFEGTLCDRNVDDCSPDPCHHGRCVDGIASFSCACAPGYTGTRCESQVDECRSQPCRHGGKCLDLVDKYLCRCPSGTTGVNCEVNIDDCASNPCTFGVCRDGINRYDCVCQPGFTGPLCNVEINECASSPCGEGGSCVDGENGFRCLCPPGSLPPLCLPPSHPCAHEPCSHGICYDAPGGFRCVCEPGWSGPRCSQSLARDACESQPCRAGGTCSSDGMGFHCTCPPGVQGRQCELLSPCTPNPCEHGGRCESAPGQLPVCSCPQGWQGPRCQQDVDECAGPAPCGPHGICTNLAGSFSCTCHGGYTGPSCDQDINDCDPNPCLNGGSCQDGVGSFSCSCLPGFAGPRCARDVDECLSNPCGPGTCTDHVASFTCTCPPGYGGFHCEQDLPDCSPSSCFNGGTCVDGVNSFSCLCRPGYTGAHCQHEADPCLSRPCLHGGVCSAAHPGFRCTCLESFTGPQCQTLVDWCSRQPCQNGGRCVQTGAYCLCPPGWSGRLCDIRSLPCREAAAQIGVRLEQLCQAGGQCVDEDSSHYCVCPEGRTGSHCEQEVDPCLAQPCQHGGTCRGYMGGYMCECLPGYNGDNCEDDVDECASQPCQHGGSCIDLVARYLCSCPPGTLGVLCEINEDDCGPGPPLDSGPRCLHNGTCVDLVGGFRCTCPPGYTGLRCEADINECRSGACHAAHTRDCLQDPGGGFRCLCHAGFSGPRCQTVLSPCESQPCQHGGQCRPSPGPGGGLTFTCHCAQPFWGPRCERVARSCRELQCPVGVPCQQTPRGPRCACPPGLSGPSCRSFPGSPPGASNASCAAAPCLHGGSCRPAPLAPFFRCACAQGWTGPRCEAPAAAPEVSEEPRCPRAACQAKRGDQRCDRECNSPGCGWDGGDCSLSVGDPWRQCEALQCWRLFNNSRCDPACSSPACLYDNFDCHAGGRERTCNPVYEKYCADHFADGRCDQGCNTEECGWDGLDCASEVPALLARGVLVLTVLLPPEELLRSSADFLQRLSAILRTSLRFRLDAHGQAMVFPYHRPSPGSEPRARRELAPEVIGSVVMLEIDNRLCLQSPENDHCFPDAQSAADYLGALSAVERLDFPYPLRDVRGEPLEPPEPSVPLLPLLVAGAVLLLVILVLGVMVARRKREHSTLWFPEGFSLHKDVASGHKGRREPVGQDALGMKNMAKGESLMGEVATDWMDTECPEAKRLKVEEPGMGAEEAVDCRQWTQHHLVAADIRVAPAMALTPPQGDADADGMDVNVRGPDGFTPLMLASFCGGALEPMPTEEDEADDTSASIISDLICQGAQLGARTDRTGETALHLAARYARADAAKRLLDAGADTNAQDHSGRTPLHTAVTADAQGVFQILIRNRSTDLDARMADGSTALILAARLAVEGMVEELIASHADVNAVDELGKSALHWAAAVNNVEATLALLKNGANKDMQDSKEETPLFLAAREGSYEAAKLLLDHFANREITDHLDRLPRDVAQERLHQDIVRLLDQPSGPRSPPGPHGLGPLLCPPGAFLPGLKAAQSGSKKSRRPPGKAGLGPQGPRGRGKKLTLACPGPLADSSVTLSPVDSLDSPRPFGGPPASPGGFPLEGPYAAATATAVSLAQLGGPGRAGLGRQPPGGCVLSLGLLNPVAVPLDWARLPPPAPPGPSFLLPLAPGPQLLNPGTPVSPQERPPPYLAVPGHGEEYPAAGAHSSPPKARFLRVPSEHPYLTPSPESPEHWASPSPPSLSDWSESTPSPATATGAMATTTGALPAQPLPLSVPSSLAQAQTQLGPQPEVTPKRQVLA
Chain of Torsin-1A-interacting protein 2 (Homo sapiens) (Q8NFQ8 whole entry, looked up): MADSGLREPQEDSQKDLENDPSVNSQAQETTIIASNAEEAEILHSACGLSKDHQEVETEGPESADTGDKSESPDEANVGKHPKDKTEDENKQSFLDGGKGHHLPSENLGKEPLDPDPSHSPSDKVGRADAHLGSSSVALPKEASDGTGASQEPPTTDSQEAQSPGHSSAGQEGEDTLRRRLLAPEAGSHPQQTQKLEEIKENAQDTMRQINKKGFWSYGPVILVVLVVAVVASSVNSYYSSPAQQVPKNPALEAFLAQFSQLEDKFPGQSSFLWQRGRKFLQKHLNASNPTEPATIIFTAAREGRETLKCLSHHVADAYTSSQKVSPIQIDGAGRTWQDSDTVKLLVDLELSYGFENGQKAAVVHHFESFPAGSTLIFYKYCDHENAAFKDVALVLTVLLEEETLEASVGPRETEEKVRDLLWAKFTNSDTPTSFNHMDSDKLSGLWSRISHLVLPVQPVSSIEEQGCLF

| SMILES | composite z-score [1] | composite z-score [2] | composite z-score [3] | composite z-score [4] | composite z-score [5] | composite z-score [6] | composite z-score [7] | z-score [8] | composite z-score [9] | composite z-score [10] | composite z-score [11] | z-score [12] | z-score [13] | z-score [14] | composite z-score [15] | z-score [16] | composite z-score [17] | composite z-score [18] | composite z-score [19] | composite z-score [20] |
| --- | --- | --- | --- | --- | --- | --- | --- | --- | --- | --- | --- | --- | --- | --- | --- | --- | --- | --- | --- | --- |
| COc1ccccc1CN1C(=O)c2ccccc2[C@](Cc2ccccc2I)(C(=O)NCc2ccccc2)[C@@H]1c1ccc(CO)cc1 | 0.317 | 1.33 | -0.0614 | 0.197 | 0.106 | 0.923 | 0.535 | -1.13 (inactive) | 0.182 | 0.154 | 1.02 | -0.295 (inactive) | -0.127 (inactive) | -0.694 (inactive) | 2.22 | 0.106 (inactive) | 0.0023 | -0.373 | -0.418 | -0.0432 |
| O=C1OCCC/C=C\[C@H]2OC34C=CCN(CCN5CCOCC5)C(=O)[C@H]3N(CCO)C(=O)[C@@H]4C12 (stereo not given in full) | -0.163 | -0.435 | -0.154 | -0.313 | -1.12 | -0.501 | 0.843 | 0.808 (inactive) | -0.382 | -0.137 | -0.833 | 0.14 (inactive) | 0.774 (inactive) | -0.131 (inactive) | -0.534 | 1 (inactive) | -0.18 | -0.915 | -1.23 | -0.244 |
| CC(C)(C)OC(=O)CC[C@@]1(C(=O)NCC(O)CO)N=C(c2ccc(OCCCO)cc2)O[C@@H]1c1ccccc1 (stereo not given in full) | 0.222 | 1.68 | -0.11 | 0.0407 | 0.739 | 1.8 | 1.35 | 1.74 (inactive) | 0.74 | 0.12 | 1.46 | 0.531 (inactive) | 0.18 (inactive) | 0.375 (inactive) | 3.77 | -0.103 (inactive) | 0.0689 | -0.364 | 0.356 | -0.071 |
| CC(c1ccccc1)C(O)C1C=CC2C(=O)N(c3ccccc3)C(=O)C2N1Nc1ccccc1F (stereo not given) | -0.0296 | 0.267 | 0.0786 | 0.26 | 0.917 | 1.28 | 0.679 | 0.985 (inactive) | 1.34 | -0.191 | 1.26 | -1.11 (inactive) | 1.15 (inactive) | -1.99 (inactive) | 2.87 | 0.198 (inactive) | 0.0841 | -0.138 | 1.14 | -0.0192 |
